Molecules are shown by their SMILES. Compounds without any hit were thinned out: in the full panel of roughly 83,000, 20% have a hit.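 Negative percent growth values reflect cell death: -40 means 40% of the cells present at the start died, and -100 means all died.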 Values without a mark were called inactive. The source made the active and inactive calls. How the source made its calls: active means growth percent below 10; inactive means the rest.

The text below walks through data of PubChem BioAssay (NCI).

In this experiment the test system is MDA-MB-231 breast. Description: NCI-60 one-dose screen, 48 h (100 = growth as untreated, 0 = no growth, -100 = all killed). Conditions: 10 µM unless noted.
In the case of `COc1cccc2c1c1nc3cc(C)c(C)cc3nc1n2CCN(C)C`, the growth is 23.5%. The same measure for `COc1cc(NC(C)CCCNC(=O)CCC(=O)NCCCNCCCCCCCCCCNCCCNC(=O)CCC(=O)NCCCC(C)Nc2cc(OC)cc3cccnc23)c2ncccc2c1` (configuration not stated): 34.6% [8 µM]. Consider `COc1cc(/C=C\C(=O)O)ccc1OCc1ccccc1`, for which the growth is 93.5%. Take `CCc1c(Cl)nc(N)nc1Nc1ccc(C)c(C)c1`: the growth was 97.3%.

With `COc1cc2nc(-c3ccc(C(F)(F)F)cc3)cc(OCCCN3CCOCC3)c2cc1OC`, the growth was 22.1%. The figure for `CCN(CC)c1ccc(/C=N/NC(=O)CSc2nc3ccccc3c(=O)n2Cc2ccc(S(N)(=O)=O)cc2)c(O)c1` is 25.3%. For the compound `O=C(c1nnc(Nc2ccccc2Br)o1)c1c[nH]c2ccccc12`, the growth is 88.9%. Turning to `NNC(=O)c1ccc(-n2nc(-c3ccccc3)c3ccccc32)cc1`, the growth was 63.9%. As to `Cc1cnc(C(=O)Nc2nc3ccc(S(=O)(=O)Nc4ccc(C5(C(F)(F)F)CC5)cc4)cc3[nH]2)cn1`, the growth is 47.2%. The same measure for `CCCCCCCCOc1ccc(/C=N/Nc2cc(C)nc3ccc(Br)cc23)cc1`: 33.2%.

Take `Cc1ccc(NC(=O)c2cc(-c3nc4ccccc4s3)c(=O)n(NS(=O)(=O)c3ccc(Cl)cc3)c2N)cc1`: the growth is 96.1%.

As for `N/C(=N\C(N)=N\c1nc2ccccc2s1)c1cnccn1`, the growth was 58.1%.

In the case of `CCN(CC)CCCC(C)Nc1cc(O)cc2cccnc12` (configuration not stated), the growth was 69.4%.

`COc1ccccc1NS(=O)(=O)c1cccc(C(=O)Nc2ccc(Br)cc2)c1`: the growth was 50.6%. The same measure for `COc1c(Cl)c2c(c(OC)c1OC)-c1ccc(SC)c(=O)cc1[C@@H](NC(=O)OCC(F)(F)F)CC2`: -1.03% (active); for `O=C(Cn1c[n+](CC(=O)c2ccc(-c3ccccc3)cc2)c2ccccc21)Nc1cccc2cccnc12`: -7.75% (active). The figure for `CC(=O)CCC(=O)OCc1cc(=O)c(O)co1` is 110%; for `COc1ccccc1NC(=O)C1CC(c2ccc(F)cc2)=NO1` (configuration not stated) it is 98.5%; for `COc1cccc(-c2nc3occn3c2-c2ccnc(NCCNS(=O)(=O)c3cccc4ccccc34)n2)c1` it is 112%. In the case of `N#C/C(=C\c1ccc([N+](=O)[O-])s1)c1nc2cc(Cl)ccc2s1`, the growth is -47.2% (active).

With `CNC(=O)c1cccc(Cn2nc(C)c(NC(=O)c3ccc(COc4ccc(C(F)(F)F)cc4C)cc3)c2C)n1`, the growth is 75.2%. The figure for `N#Cc1c(NCc2ccccc2I)sc2c1CCCCC2` is 85.4%.

For `CCCCCN1C=C/C(=C\C(=O)n2ccc3ccccc32)c2ccccc21`, the growth is 93.2%. The same measure for `COc1ccc(C(=O)c2cc(C)c(OC)c(C)c2)c(OC)c1OC(=O)C(Cl)Cl`: 18.8%. With `NC(=NCc1ccccc1)C(N=Nc1ccccc1)C(=O)NCc1ccccc1` (configuration not stated), the growth was 68.3%. In the case of `N#CC1C(C#N)C2c3ccccc3C=CN2C1C(=O)c1ccc(Br)cc1` (configuration not stated), the growth is 92.2%.

On to `O=S(=O)(NCCNc1nccc(-c2c(-c3cccc(O)c3)nc3occn23)n1)c1cccc(F)c1`, for which the growth was 69.4%. The figure for `COc1cc2oc(-c3cccc(C(=O)Nc4ccc5c(c4)OCO5)c3)cc(=O)c2c(O)c1OC` is 68.1%; for `COc1cc(/C=C/c2cc(O)c(C(C)=O)c(O)c2)cc2c1O[C@]1(C)CC[C@@H](O)C(C)(C)[C@H]1C2` it is 37.6%. The same measure for `Cc1cnc(C(=O)Nc2nc3ccc(S(=O)(=O)Nc4ccc(C(C)(C)C)cc4)cc3[nH]2)cn1`: 30.6%; for `O=S(=O)(Nc1ccc(-n2cnc3cc(-c4ccc(O)cc4)ccc32)cc1)c1ccccc1`: 85.1%. For `Nc1n[nH]c2cccc(C#Cc3cccc(C(=O)Nc4cc(CN5CCOCC5)cc(C(F)(F)F)c4)c3)c12`, the growth is 19.6%. As for `COc1ccc(C(=O)c2cc(C)c(OC)c(C)c2)c(OC)c1N(C(=O)CCl)C(=O)CCl`, the growth is -1.61% (active).

With `O=S(=O)(NCCNc1nccc(-c2c(-c3cccc(O)c3)nc3occn23)n1)c1ccccc1`, the growth was 66.5%. The same measure for `CC(C)(C)c1ccc(NS(=O)(=O)c2ccc3nc(NC(=O)c4cnccn4)[nH]c3c2)cc1`: 50.5%. The figure for `C#CCNC(=O)c1cccc2c1cc(C)n2-c1nc2c(c(NCc3ccccc3)n1)CCCC2` is -69.7% (active); for `NC1=NN=C(N)C1=Cc1cc2ccccc2n2nnnc12` it is 95.5%.
